This is a sample that favours compounds with a hit; in the whole collection about 3% have one here.
SARS PLP yeast = inhibitors of SARS-CoV papain-like protease in yeast. S. cerevisiae expressing SARS-CoV PLpro, growth rescue. Potency, µM (titrated, usually from 32.9 µM), for the others: at the highest dose activity, positive = growth rescue, actives largely listed as activators. 330,000 compounds, 0.19% hits. AID 485353; calls by dose curve; further: 0% is about no effect; nearly all actives have a fitted effect of over 55% in size
Sm TGR inh = S. mansoni TGR enzyme inhibition; Potency, µM (highest dose often 114 µM), without a hit: at the highest dose activity change, negative = inhibition, hits mostly inhibitors; purified TGR, DTNB reduction, TNB absorbance 405 nm; Q962Y6; AID 485364; 360,000 compounds, 3% hits; active means well fitted inhibition curve with a large enough effect; inconclusive means small, poorly fitted or top-dose-only effect; inactive means no such curve, though single readings can be large or run the other way; further: on the % scale 0 is the no-effect control and ±100 the full control effect; nearly all actives have a fitted effect of over 60% in size
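First, TGR (20 nM dispensed) and NADPH were mixed with compound. Second, a 15 min room-temperature incubation followed. Third, further NADPH and then DTNB were added to start the reaction. Finally, TNB absorbance was monitored kinetically.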
* marks the source's active call; other numbers are inactive results; ? = inconclusive; nt = no result given; ! = repeats disagree; [ ] = another dose, or the depositor's remark. Potency means the concentration at half of the fitted maximal effect.

SMILES	SARS PLP yeast	Sm TGR inh
O=C(O)c1ccc(Nc2nc3ccccc3n3cnnc23)cc1	nt	8%
CC(=O)c1sc(NC(=O)CCS(=O)(=O)c2ccc(C)cc2)nc1C	7%	35µM*
Cc1cc(Cl)ccc1N(CC(=O)NCCSCc1ccco1)S(C)(=O)=O	1%	18µM*
CCOC(=O)c1c(-c2ccccc2)oc2ccc(NS(=O)(=O)c3ccc(C(C)C)cc3)cc12	nt	-1%
Fc1ccc(NC(=S)Nc2cccnc2)c(F)c1F	0%	14µM*
COC(=O)C1=C(C)N(Cc2ccccc2)C(=O)/C1=C\c1ccco1	-1%	8.9µM*
COc1ccc(-c2ccc(C(c3c(C)[nH][nH]c3=O)c3c(C)[nH][nH]c3=O)o2)c([N+](=O)[O-])c1	-1%	28µM*
O=C(Nc1ccc(-c2nc3ncccc3o2)cc1)c1ccc(Br)o1	-20%	?
O=C1/C(=C/c2cccs2)SC(=S)N1NS(=O)(=O)c1ccccc1	-2%	-32%
O=C(CSc1ccccc1)NCc1ccc2c(c1)CCN2C(=O)c1ccc(F)cc1	nt	-7%
CC1=C(C)/C(=N/OC(=O)c2cccc([N+](=O)[O-])c2)C=CC1=O	-27%	11µM*
Cc1csc(C(=O)O)c1NC(=O)c1ccc(F)cc1	1%	89µM*
CCN(CC)c1ccc(-c2nc(-c3ccccn3)no2)cc1[N+](=O)[O-]	nt	50µM*
NS(=O)(=O)c1ccc(Sc2nc3ccccc3s2)c([N+](=O)[O-])c1	1%	45µM*
COc1ccccc1-c1noc(CCCC(=O)NCc2ccco2)n1	nt	-27%
COc1ccc(C2=C/C(=C\c3ccc(OC(C)=O)cc3)C(=O)O2)cc1	4%	50µM*
Cc1ccc(S(=O)(=O)Nc2c(C)n(C)n(-c3ccccc3)c2=O)cc1	0%	5%
CCCCNC(=O)CSc1nc2ccccc2nc1Cc1ccc(Cl)cc1	nt	-1%
CCOC(=O)/C=C/C(=O)Nc1cccc([N+](=O)[O-])c1	-110%	0.71µM*
CCC(=O)Nc1ncc2c(n1)CC(c1ccco1)CC2=O (centres undefined)	6%	?
COC1OC(COC(=O)c2ccccc2)C(OC(=O)c2ccccc2)C1OC(=O)c1ccccc1 (centres undefined)	2%	0%
Cc1oc(-c2ccccc2Cl)nc1CS(=O)CC(=O)N1CCN(c2cccc(C(F)(F)F)c2)CC1 (centres undefined)	nt	-26%
O=C(CSc1ccc2nnc(-c3ccccc3)n2n1)NCc1ccco1	5%	45µM*
CCOc1ccc(N(C(=O)CC(C)C)S(=O)(=O)c2ccc3c(c2)oc(=O)n3C)cc1	nt	5%
CCOC(=O)c1ccc(N=c2sc(C(=O)OC)cc(=O)n2-c2ccc(C(=O)OCC)cc2)cc1	2%	9%
SMILES	SARS PLP yeast	Sm TGR inh
O=Cc1coc2c(ccc3ccccc32)c1=O	-10%	28µM*
CCOC(=O)C1CCN(C(=O)CSCc2nc(-c3ccc(OCC)cc3)oc2C)CC1	-15%	-17%
CCC1CCCCN1CCCNC(=O)c1ccc2c(c1)NC(=O)CN2C (centres undefined)	27%	-28%
CC(C)CN1C(=O)CC(Sc2ccccc2C(=O)O)C1=O (centres undefined)	-5%	?
Cc1ccc(NC(=O)C2CCCN(c3ncnc4onc(C)c34)C2)c(Cl)c1 (centres undefined)	nt	5%
C=CCn1c2ccccc2c(=O)c2cc(C#CC3(O)CCCCC3)ccc21	19%	-20%
CC1(C)CC(=O)C(CC2=C(O)CC(C)(C)CC2=O)C(=O)C1	1%	24%[11.4 µM]
CCOC(=O)/C=c1\s/c(=C(\C#N)C(N)=O)n(-c2ccccc2)c1=O	-4%	10µM*
Cc1csc(NC(=O)CCS(=O)(=O)c2ccc(Br)cc2)n1	-7%	3.5µM*
Cc1[nH][nH]c(=O)c1C(c1ccc(-c2ccc(F)cc2)o1)c1c(C)[nH][nH]c1=O	-4%	32µM*
COc1cccc(NC(=O)C2CCC(CNS(=O)(=O)c3csc(C(N)=O)c3)CC2)c1 (centres undefined)	nt	8%
CN(C)c1ccc(CNC(=O)c2ccc(Cn3c(SCc4ccccc4)nc4cccnc43)cc2)cc1	nt	0%
O=C(CNc1ccc2ccccc2c1)N/N=C/c1ccc([N+](=O)[O-])o1	-11%	-35%
COc1cc(OC)c(NC(=O)NCc2cccn2Cc2ccccc2)cc1Cl	nt	-3%
Cc1c(Cl)cccc1NC(=O)Cn1c(CCC(=O)O)ccc1-c1cccs1	nt	-26%
CC1=C(C(=O)NCc2ccccc2F)C2(CCCCC2)OC1=O	nt	3%
O=c1oc2ccccc2c(N2CCCC2)c1CN1CCCC1	5%	35µM*
COC(=O)Nc1ccc(S(=O)(=O)Nc2ccc(C)cc2)cc1	1%	3%
O=C(c1cc2nc(-c3ccco3)cc(C(F)(F)F)n2n1)N1CCN(c2ccc(F)cc2)CC1	-4%	-24%
COc1ccc(N2C(=O)CC(N3CCN(c4ccccc4F)CC3)C2=O)cc1 (centres undefined)	-7%	?
COc1ccc(-c2ccc(CCC(=O)O)n2-c2ccc(Cl)cc2C)cc1	nt	40µM*
CC(C)CCNC(=O)Nc1ccc2c(c1)N(C)C(=O)c1ccccc1S2	nt	-8%
O=C(Nc1ccc(S(=O)(=O)N2CCCCC2c2cccnc2)cc1)c1ccc(Br)cc1 (centres undefined)	nt	9%
COc1cccc(CNCCSc2nnnn2C)c1OCc1ccc(Cl)cc1Cl	nt	2%
CCCOc1cccc(C2C(C(=O)c3ccc(C)o3)=C(O)C(=O)N2CCN2CCOCC2)c1 (centres undefined)	0%	?
SMILES	SARS PLP yeast	Sm TGR inh
COCCN(C)Cc1cn(-c2ccc(F)cc2F)nc1-c1ccccc1C	-2%	5µM*
O=C(CCc1nc(-c2ccccc2)no1)NCc1ccco1	2%	45µM*
COc1ccc(-c2ccc(CCC(=O)O)n2-c2ccccc2OC)cc1	5%	11µM*
COc1ccccc1NC(=O)Cn1c(CCC(=O)O)ccc1-c1ccc(C)cc1	-5%	-24%
COc1cccc(NC(=S)NC(=O)/C=C/c2ccco2)c1	2%	10µM*
Cc1ccc(Cn2c(CNS(=O)(=O)c3ccc(C(C)(C)C)cc3)nc3cccnc32)cc1	nt	-4%
O=C1c2ccccc2NC(c2ccc(-c3cccs3)o2)N1O (centres undefined)	-1%	32µM*
COc1cccc(-c2nc(CS(=O)CC(=O)N3CCC4(CC3)OCCO4)c(C)o2)c1 (centres undefined)	-4%	5µM*
CCc1cccc(NC(=O)COc2cc(=O)n(CC)c3ccccc23)c1	nt	-7%
CSc1nnc(C)c(=O)n1COC(=O)/C=C/c1ccccc1	0%	?
NC1(C#Cc2ccc3oc(=O)c(-n4cc(C5(O)CCCCC5)nn4)cc3c2)CCCCC1	-2%	nt
CCN(CC)C(=O)CC(c1cc(OC)c(OC)c(OC)c1)c1c(O)cc(OC)cc1OC (centres undefined)	1%	-1%
CCOC(=O)N1CCN(C(=O)c2ccc(CS(=O)(=O)c3ccccc3OC)o2)CC1	1%	0%
CCCCCCOc1ccc(C2C(=O)N(C3CCCCC3)CC(=O)N2CCCC)cc1 (centres undefined)	nt	-1%
COc1ccc(S(=O)(=O)c2c(Nc3ccc(C)cc3C)sc(C(=O)c3ccc(F)cc3)c2N)cc1	nt	3%
COc1ccc(CN(C)Cc2c(O)ccc3cc(Br)ccc23)cc1OC	0%	8.9µM*
CC(=O)Nc1ccc2c(c1)n(C)c(=O)n2C	?	1%
CC(C)c1onc(C(=O)Nc2cccc(O)c2)c1[N+](=O)[O-]	1%	?
CCc1ccc(NC(=O)Cn2c(=O)n(-c3ccc(Cl)c(Cl)c3)c(=O)c3c(C)c(C)sc32)cc1	nt	3%

High-throughput results (PubChem BioAssay)
